Inconclusive results are not listed. Entries that show only a call come without a potency. The source made the active and inactive calls. The call rests on the fitted dose curve; in most records, active means well fitted activation curve with a large enough effect; inconclusive means small, poorly fitted or top-dose-only effect; inactive means no such curve, though single readings can be large or run the other way.

A short description of the assay: qHTS assay for re-activators of p53 using a Luc reporter: Hit Validation with no p53 Expressed. Conditions: p53-null cells, luciferase reporter counter-screen; series mostly up to 46.1 µM. In a few lines:
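Without p53 expression, cells (1000/well, Opti-MEM + 10% FBS) were exposed 24 h at 37 deg C to compounds in a 1:5 series from 10 mM stock (top 46.1 µM in well). Luminescent signal read 10 min after Amplite addition; actives flag unspecific activation.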
Regarding `O=c1sc(/C=N/Nc2ccccc2)c(Cl)n1Cc1ccccc1`, the Potency result was “inactive”.

`Cc1ccc2nc(-c3ccc(NC(=O)CCN4C(=O)c5ccccc5C4=O)cc3)sc2c1`: the Potency entry was “inactive”.

For the molecule `O=C(Cn1cc(SCc2ccc(F)cc2)c2ccccc21)N1CCOCC1`, the Potency entry was “inactive”.

With `CCCSc1ccc2nc(-c3ccccc3)cn2c1`, the Potency entry was “inactive”.

For `Cc1cc(C)n2cc(CSc3nc4ccccc4s3)nc2n1`, the Potency entry is “inactive”.

Regarding `COc1ccc(N2CCN(CCCNC(=O)C3(S(=O)(=O)c4ccc(Cl)cc4)CC3)CC2)cc1`, the Potency entry was “inactive”.

Take `Cc1cc(C(=O)CSc2nnc(N)s2)c(C)n1Cc1cccs1`: the Potency result is “inactive”.

For the molecule `Cc1ccc(C(=O)Nc2cnc3sc(C)nn3c2=O)cc1`, the Potency entry was “inactive”.

Consider `S=C(Nc1ccccc1)Nc1nc2ccccc2n1CCOc1ccc(Br)cc1`, for which the Potency result is “inactive”.

For the molecule `Nn1cnnc1N/N=C\c1ccc(-c2ccccc2[N+](=O)[O-])o1`, the Potency result is “inactive”.

As for `Cc1noc(C)c1C(=O)OCC(=O)N1CCc2ccccc21`, the Potency result is “inactive”.

Take `NC(=O)c1cc(Cl)ccc1OCC(=O)Nc1ccc2c(c1)OCO2`: the Potency result was “inactive”.

As to `CC(C)(C)c1cc(-n2ccnc2)n2ncc(-c3ccc(Cl)cc3)c2n1`, the Potency result is “inactive”.

For `O=C(Nc1ccc2ccccc2c1)c1ccc(Cl)cc1Cl`, the Potency result was “inactive”.

In the case of `Cc1cc(Oc2ccccc2)nc(-c2ccccc2O)n1`, the Potency entry was “inactive”.

In the case of `COc1ccc(/C(O)=C2/C(=O)C(=O)N(CCN3CCOCC3)C2c2ccccn2)cc1` (centres undefined), the Potency result is “inactive”.

Consider `Cc1ccsc1/C=C1\CCc2ccccc2C1=O`, for which the Potency entry was “inactive”.

`Cc1ccc(NC(=O)c2ccc(OC(=O)C(C)Oc3ccc(Cl)cc3C)cc2)cc1` (centres undefined): the Potency entry was “inactive”.

As to `O=C(Nc1nc2c(s1)CCCC2)C1COc2ccccc2O1` (centres undefined), the Potency result is “inactive”.
